# Assay outcomes as filed in PubChem.
# HEK293 tox = Cytotoxic Profiling in HEK 293 Cell Line of Diverse Libraries Using Quantitative High-Throughput Screening. HEK 293 viability, ATP luminescence (CellTiter-Glo), 48-72 h. AID 1345083, 2018. Potency, µM (series often up to 115 µM), for the others: top-dose activity change, negative = cytotoxicity, hits mostly inhibitors. 94,000 compounds, 6.6% hits; note: potency is the fitted concentration of half-maximal effect; nearly all actives have a fitted effect of over 60% in size
#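 Read-out: CellTiter-Glo ATP luminescence. Cells: HEK 293, 250 cells/well. Exposure: 48 or 72 hr, 37 degree Celsius.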
# SNCA expr inhib = Primary qHTS assay for inhibitors of alpha-synuclein gene (SNCA) expression. 140,000 compounds, 0.17% hits. Potency, µM (series often up to 57.2 µM), for inactives: at the top dose activity change, negative = inhibition, most hits filed as inhibitors. HEK-293 SNCA-luciferase knock-in, luminescence, 24 h;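 note: potency is the fitted concentration of half-maximal effect; plate controls were DMSO cells for no effect and cell-free wells for full effect; nearly all actives have a fitted effect of over 45% in size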
# IP6K1 inh = Primary qHTS assay for small molecule inhibitors of Inositol hexaphosphate kinase 1 (IP6K1); AID 1645851, 2021; Inositol hexakisphosphate kinase 1 (Homo sapiens), Q92551; 140,000 compounds, 0.81% hits; activity change, % (series mostly up to about 58 µM); IP6K1 kinase, ADP-Glo luminescence, 2 h; hits give low values; in the data active = activity change below about -25%
#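 ADP-Glo luminescence measures ADP made by human IP6K1 during a 2 h RT reaction with ATP/IP6 (mix at 1.3 mM/130 uM); top library doses 57.5 and 19.1 uM final.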
# HEK293 viab = GF-AFC viability counterscreen for inhibitors of alpha-synuclein gene (SNCA) expression; AID 1671193, 2021; Potency, µM (series often up to 57.1 µM), inactives show at the top dose activity change, negative = cytotoxicity, usual class: cytotoxic; 150,000 compounds, 0.12% hits; HEK-293-SNCA-luc viability, GF-AFC fluorescence, 24 h;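 note: potency is the fitted concentration of half-maximal effect; 0% = DMSO-treated cells and -100% = medium-only wells without cells; nearly all actives have a fitted effect of over 30% in size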
#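 HEK-293-SNCA-luc cells (1500/well) plated 24 h, then exposed 24 h to a dilution series; GF-AFC added 30 min at 37C, fluorescence 405/540 nm; normalised to medium-only and DMSO wells, Hill fit.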
# NIH3T3 tox = Cytotoxic Profiling in NIH 3T3 Cell Line of Diverse Libraries Using Quantitative High-Throughput Screening. NIH 3T3 viability, CellTiter-Glo ATP luminescence, 48-72 h. Potency, µM (titrated, usually from 96.7 µM), inactives show top-dose activity change, negative = cytotoxicity, most hits filed as inhibitors. 94,000 compounds, 4.3% hits; note: potency is the fitted concentration of half-maximal effect; nearly all actives have a fitted effect of over 55% in size
#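 NIH 3T3 cells at 400 cells/well received 23 nL of compound by pintool and were incubated 48 or 72 h at 37 °C. Viability was read as ATP-coupled CellTiter-Glo luminescence.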
# FLuc inh = Firefly luciferase inhibition profiling of diverse chemical library using quantitative high-throughput screening; Luciferin 4-monooxygenase (Photinus pyralis), P08659; purified P. pyralis luciferase, luminescence, biochemical; Potency, µM (series often up to 115 µM), most hits filed as inhibitors; 76,000 compounds, 2.5% hits; AID 1347043, 2019; note: potency is the fitted concentration of half-maximal effect; nearly all actives have a fitted effect of over 65% in size
# Target sequence (P08659 whole entry, looked up): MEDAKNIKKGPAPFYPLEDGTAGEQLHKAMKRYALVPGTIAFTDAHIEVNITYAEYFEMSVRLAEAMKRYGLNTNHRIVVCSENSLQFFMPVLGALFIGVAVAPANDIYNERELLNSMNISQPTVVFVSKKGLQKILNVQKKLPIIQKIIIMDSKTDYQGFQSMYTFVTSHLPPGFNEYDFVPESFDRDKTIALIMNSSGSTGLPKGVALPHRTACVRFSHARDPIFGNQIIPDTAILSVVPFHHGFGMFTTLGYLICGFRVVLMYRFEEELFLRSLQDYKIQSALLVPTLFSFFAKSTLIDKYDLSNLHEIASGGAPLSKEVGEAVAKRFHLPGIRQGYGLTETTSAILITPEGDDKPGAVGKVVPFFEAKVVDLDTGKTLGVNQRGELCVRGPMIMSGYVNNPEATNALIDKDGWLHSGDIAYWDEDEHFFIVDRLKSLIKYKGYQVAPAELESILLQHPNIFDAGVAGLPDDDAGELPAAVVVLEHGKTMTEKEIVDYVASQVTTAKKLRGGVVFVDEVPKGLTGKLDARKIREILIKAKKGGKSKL
#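 Inhibitors were tested against purified firefly luciferase in a biochemical, low-substrate format (both substrates at 10uM) and luminescence measured with a CCD imager.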
# IP6K1 conf = Confirmatory qHTS assay for small molecule inhibitors of Inositol hexaphosphate kinase 1 (IP6K1). shares compounds with IP6K1 inh. recombinant IP6K1 kinase, ADP-Glo luminescence, 2 h. Potency, µM (doses to about 49 µM), without a hit: at the top dose activity change, negative = inhibition, hits mostly inhibitors. 1,200 compounds, 13% hits; note: potency is the fitted concentration of half-maximal effect; nearly all actives have a fitted effect of over 65% in size
# An asterisk follows results filed as active; i = inactive; ? = inconclusive; / = no result given; ! = not confirmed by another sample; [ ] = dose if it differs, or a comment. Only some compounds are listed: those with a hit (about 7.3% of all), similar ones and a draw of the others. Unless noted, calls come from the whole dose curve; as a rule, active = well fitted curve in the direction sought with a large enough effect; inconclusive = small, poorly fitted or top-dose-only effect, or another doubt; inactive = no such curve, though single readings can be large; an effect the other way counts as inactive or inconclusive. Unless noted, % is set by controls: 0 for no effect and ±100 for the full control effect.
SMILES,HEK293 tox,SNCA expr inhib,IP6K1 inh,HEK293 viab,NIH3T3 tox,FLuc inh,IP6K1 conf
O=C(NC1CCN(c2ccnc3ccnn23)CC1)C1CCCC1,-18%[172 µM],26%[87.6 µM],14,8%[87.6 µM],-10%[138 µM],/,/
O=C(NCCc1ccccc1)Nc1cccc(-c2nnc3n2CCCC3)c1,?,-27%,2,?,-14%,i,/
COc1cccc(CN2C(=O)OC3(CCN(Cc4ccc(F)cc4)CC3)C2(C)c2cccnc2)c1 (centres undefined),?,?,-1,-18%,?,i,/
COc1ccc(-c2cccc(CN3CCCC(C)(NC(C)=O)C3)c2)cc1OC (centres undefined),?,62%[87.6 µM],23,3%[87.6 µM],?,i,/
Cc1ccc(-c2ccccc2CN2CCN([S+](C)(=O)[O-])CC2)cc1Cl,?,-1%,2,2%[12.5 µM],?,/,/
O=C1c2c(O)ccc(O)c2C(=O)c2c(NCCNCCO)ccc(NCCNCCO)c21,/,1.2µM*!,-39*,?,/,/,?
CNC(=O)c1cc(C2CC2)nc2onc(C3CCN(C(=O)Nc4ccc(Cl)cc4)CC3)c12,?,/,15,/,?,/,/
Cc1nc2c(s1)C[C@@H]1[C@](C)(CO)[C@H](O)CC[C@@]1(C)[C@@H]2CC(=O)Nc1ccccc1,-25%[172 µM],9%[87.6 µM],-5,-5%[87.6 µM],-7%[138 µM],i,/
CC(C)CN(C1CCN(C)CC1)C1CN(C(=O)COCc2ccccc2)C1,-5%,-22%,-14,-16%,?,/,/
CC1CCN(C(=O)CC#N)CC1N(C)c1ncnc2[nH]ccc12 (centres undefined),/,/,-8,7%,/,/,-3%
COc1ccc(F)cc1-c1cccc(CN)c1,?,8%[87.6 µM],-12,1%[87.6 µM],-26%[138 µM],/,/
CCS(=O)(=O)c1ncc(N(Cc2ccccc2)Cc2ccco2)c(C(=O)Nc2cccc(Cl)c2C)n1,/,-11%,1,3%,/,/,/
O=C(C[C@@H]1CCNC[C@@H]1Cc1cc(CSc2ccccc2)on1)N1CCCCC1,?,8%[87.6 µM],-1,-4%[87.6 µM],?,i,/
C[S+](=O)([O-])NCc1nnc2n1C(C(=O)NCc1ccccc1F)CC2 (centres undefined),i,1%,-28*,12%,3%,/,-2%
COCCCNc1nc(NCc2ccccc2OC)c2cnn(C)c2n1,/,-16%,-30*,10%,/,/,-14%
COc1ccc(CN2CCNc3cnc(OCc4cccnc4)cc3C2)cc1O,?,-15%[87.6 µM],-29*,-8%[87.6 µM],?,i,-3%
CCn1c2ccccc2c2cc(CN3CCN(Cc4ccccc4C)CC3)ccc21,/,10%,-28*,0%,/,/,5%
Cc1c(CN(C)CC2(O)CCCN(Cc3ccc(C(C)C)cc3)C2=O)cnn1C (centres undefined),?,-6%,-37*,3%,-11%,i,-6%
CCS(=O)(=O)N1CC(=O)N(c2ccc(Cl)cc2)C(C)(C(=O)NC2CCCCCC2)C1 (centres undefined),/,20%,-34*,-21%,/,/,3%
CCOc1ccc(-c2cc(C(=O)Nc3ccc(NC(C)=O)cc3)no2)cc1,/,14%,-27*,12%,/,/,-5%
Nc1nc(N)c(S(=O)(=O)c2ccccc2)c(Nc2ccc(Br)cc2)n1,/,-2%,-36*,1%,/,/,?
c1ccc(C2=Nn3c(nnc3-c3ccncc3)SC2)cc1,/,/,/,/,/,/,18%
COc1ccc(-c2nc3cnccn3c2NCCC(=O)Nc2ccc(C)cc2C)cc1,?,32%,1,?,-7%,i,/
CCOC(=O)C1CCN(C(=O)Cn2nc(C)n3c(cc4cc(C)ccc43)c2=O)CC1,/,-18%,-35*,-9%,/,/,-25%
O=S(=O)(NCc1ccc(F)cc1)c1ccc(N2CCCCS2(=O)=O)cc1,/,-17%,-32*,3%,/,/,16%
SMILES,HEK293 tox,SNCA expr inhib,IP6K1 inh,HEK293 viab,NIH3T3 tox,FLuc inh,IP6K1 conf
Cc1cc(C)c2nc(C)cc(Nc3cccc(C(=O)O)c3)c2c1,/,1%,-25*,?,/,/,-8%
CCn1ccc(C(=O)NCC2Cn3cccc3CN2Cc2ccccc2)n1 (centres undefined),?,27%,7,-6%,?,i,/
Cc1ccc2c(c1)N(C(=O)N1CCC(C(=O)NCCC3=CCCCC3)CC1)CC(C)O2 (centres undefined),/,-5%,-39*,4%,/,/,-11%
Cc1ccc([N+](=O)[O-])cc1S(=O)(=O)N(C)/N=C/c1cnc2ccc(Br)cn12,/,/,-25*,?,/,/,?
COCCn1c(=O)c2c(n1Cc1ccccc1)CN(Cc1cncc(OC)c1)CC2,i,3%[87.6 µM],12,-7%[87.6 µM],?,i,/
CC(c1ccc(-c2cc(N)ncn2)cc1)N1CCCCC1 (centres undefined),-1%,-15%,12,7%,-1%,i,-2%
CC(CCc1ccccc1)NC(=O)c1ccc2nccn2c1 (centres undefined),-20%[172 µM],10%[87.6 µM],-4,12%[87.6 µM],?,i,/
COc1cc([C@H]2Oc3cc([C@H]4Oc5cc(O)cc(O)c5C(=O)[C@@H]4O)ccc3O[C@@H]2CO)ccc1O,/,21%[25.6 µM],-79*,-27%[23.9 µM],/,/,7.3µM*
CN(C)c1ccc(CN2CCCC3(C2)NC(=O)c2ccccc2O3)cc1 (centres undefined),0%,14%,17,-1%,-4%,i,/
CCc1nc2ccc(C(=O)NCc3ccc(N(C)C)cc3)cc2nc1CC,/,12%,-26*,-1%,/,/,-16%
Cc1c(O)nc(SCC(=O)Nc2ccc(Cl)cc2Cl)n(-c2ccc(F)cc2)c1=O,/,-3%,-27*,16%,/,/,?
CCn1cc(S(=O)(=O)N2CC(N(C)Cc3cccnc3)C2)cn1,-3%,0%,2,10%,5%,i,/
Cc1ccsc1-c1nc(CN(C)Cc2noc(C(C)C)n2)c(C)o1,?,5%,1,0%,?,i,/
CCOc1cc(Br)c(C2C(C(=O)OC)=C(C)NC3=C2C(=O)c2ccccc23)cc1OCC (centres undefined),/,-24%,-32*,-7%,/,/,-12%
OC1(CN2CCCCC2)CCN(c2cccc(C(F)(F)F)n2)C1 (centres undefined),i,-3%,-4,16%,3%,i,/
